Bioassay records (PubChem)
In the library only some 21% were active in any assay of this set; here they are far more common.
CHX counter = counter-screen hit for Shiga toxin inhibitors, cycloheximide | max response, % | actives 12% (n = 300,000) | cell reporter, cycloheximide protein synthesis inhibition counterscreen; in the data active means max response mostly above about 13%, no sharp cut-off; inactive means mostly below about 14%; further: read at 38.3 µM for the half of the compounds with a filed dose; 0% is about no effect
Pf growth 96h = inhibits malaria parasite growth, 96 h | P. falciparum luciferase reporter growth, 96 h | Potency, µM (top dose mostly 28.7 µM), inactives show at the top dose activity change, negative = inhibition, most hits filed as inhibitors | actives 6.9% (n = 320,000) | AID 504834; further: potency means the concentration at half of the fitted maximal effect; on the % scale 0 is the no-effect control and ±100 the full control effect
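Cell-based qHTS: luciferase-tagged P. falciparum in erythrocytes (2% hematocrit, 0.05% parasitemia final) incubated with compounds for 96 hours, 37 C, 5% CO2; luciferase detection reagent then added and luminescence measured.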
Shiga toxin inh = blocks Shiga toxin action in Vero cells. actives 9.2% (n = 290,000). Vero cells, Shiga toxin protein synthesis inhibition reporter. inhibition, % at 38.7 µM; in the data active means inhibition mostly above about 28%, no sharp cut-off; inactive means mostly below about 43%; further: 0% is about no effect
Pf growth 48h = inhibits P. falciparum growth in the first generation, 48 h; P. falciparum luciferase growth in erythrocytes, 48 h; actives 5.9% (n = 310,000); AID 504832; Potency, µM (titrated, usually from 28.7 µM), for the others: at the top dose activity change, negative = inhibition, usual class: inhibitors; further: potency means the concentration at half of the fitted maximal effect; on the % scale 0 is the no-effect control and ±100 the full control effect
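Read-out is firefly luciferase luminescence from an integrated reporter in P. falciparum, so falling signal marks reduced parasite growth. Infected erythrocytes were at 2% hematocrit and 0.1% parasitemia (final) in Albumax-supplemented RPMI 1640.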
NS1 function inh = influenza NS1 inhibition; Potency, µM (top dose mostly 46.1 µM), for inactives: at the top dose activity, positive = more growth; actives 0.4% (n = 270,000); AID 2326; calls by dose curve; further: potency means the concentration at half of the fitted maximal effect; actives are rising curves; nearly all actives have a fitted effect of over 50% in size
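S. cerevisiae expressing influenza A NS1, grown in glucose, washed, then diluted 1:100 into pH 6.0 -URA galactose medium with 23 nl compound. Growth recovery read as OD600; NS1-free strain serves as control.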
* marks the source's active call; other numbers are inactive results; ? = inconclusive; · = no result given; [ ] = remark or other dose. Unless noted, the call rests on the fitted dose curve; in most records, active means well fitted inhibition curve with a large enough effect; inconclusive means small, poorly fitted or top-dose-only effect, or another doubt; inactive means no such curve, though single readings can be large or run the other way.

SMILES	CHX counter	Pf growth 96h	Shiga toxin inh	Pf growth 48h	NS1 function inh
CCCc1cc(C(=O)N2CCCC(Cc3ccccc3C)(C(=O)OCC)C2)no1 (stereo unspecified)	3	-8%	-7	?	-47%
CSc1nc2c(c(=O)[nH]c(=O)n2C)n1Cc1ccccc1Cl	4	5.2µM*	-9	-13%	-3%
CSc1ccccc1NC(=O)Cn1nc([N+](=O)[O-])cc1C	3	0.19µM*	-7	20%	·
C/C(=N\NC(=O)c1nn(C)cc1Br)c1ccncc1	55*	34%	92*	35%	-21%
CCOC(=O)c1ccc[n+](CC(=O)c2ccc(OC)cc2)c1	0	11%	-7	-5%	11%
COc1ccc(-c2c(C)c3cc(O)ccc3oc2=O)cc1	18*	?	24	?	-23%
Cc1ccc(C)c(N2N=C(C(=O)Nc3cccc(S(=O)(=O)N4CCCCC4)c3)CCC2=O)c1	·	4.7µM*	·	4.7µM*	·
COc1ccc(Cl)cc1NS(=O)(=O)c1cn(C)nc1C	-2	17%	-6	2%	-2%
NC(=O)c1ccsc1NC(=O)COc1ccccc1	42*	·	86*	268%	-59%
Clc1ccc(-c2csc(-c3cccnc3)n2)s1	32*	?	54*	?	-50%
COc1ccc(C(NC(=O)CN2C(=O)NC3(CCc4ccccc43)C2=O)c2ccccc2)cc1 (stereo unspecified)	·	?	·	12µM*	·
O=C(O)c1ccc(COc2ccc(CO)cc2Cl)cc1	29*	13%	72*	76%	-1%
CC(=O)N1CCc2cc(Br)cc(S(=O)(=O)N3CCC(C(=O)O)CC3)c21	-4	64%	-9	?	-1%
COc1cccc(/C=C/C(=O)OCC(=O)Nc2ccc(S(=O)(=O)N3CCCC3)cc2)c1	3	10%	-10	21%	?
Cc1ccc2c(c1)C(=O)C(=O)N2CC(=O)OC(C)C	1	0.029µM*	-10	46%	-7%
COc1ccc(CC(=O)OC2CCCN(C)C2)cc1 (stereo unspecified)	5	?	-4	0%	-5%
O=C(Nc1nnc(Cc2ccccc2)s1)c1ccco1	18	139%	62	·	-53%
CC(C)(C)c1cc(C(=S)N2CCCC2)cc(C(C)(C)C)c1O	-2	4.1µM*	-3	?	-39%
CC(=O)Oc1ccc2cc(-c3nc4ccccc4n3C)c(=O)oc2c1	32	·	75*	138%	-5%
CC1=NN(c2ccccc2)C(=O)/C1=C\c1c(C)[nH]n(-c2ccccc2)c1=O	6	8%	-5	-7%	5%
COC(=O)c1sc(-c2cccs2)cc1NC(=O)/C=C/C(=O)O	11	5%	63	7%	-6%
CC(=O)N1N=C(c2ccco2)CC1c1cccs1 (stereo unspecified)	5	-2%	-5	-9%	-5%
CCOc1ccccc1CNC(=O)C1CCN(C(=O)c2sccc2-n2cccc2)CC1	18	?	-10	?	10%
CC(C)Oc1cccc(C(=O)C2CCCN(S(C)(=O)=O)C2)c1 (stereo unspecified)	9	3.7µM*	3	44%	3%
C/C(=N/NC(=O)c1ccc(-c2ccccc2)cc1)c1cccc(O)c1	8	5.9µM*	22	5%	27%
SMILES	CHX counter	Pf growth 96h	Shiga toxin inh	Pf growth 48h	NS1 function inh
CCC1C/C(=C/c2ccco2)C(=O)/C(=C/c2ccco2)C1 (stereo unspecified)	16	9.3µM*	-1	-11%	7%
Cc1cccc(C)c1NS(=O)(=O)c1cc2c3c(c1)CC(=O)N3CCC2	-4	?	-12	9.3µM*	?
Cc1nc2ccc(NC(=O)N3CCSCC3)cc2s1	18*	?	76	?	0%
C=CCn1c(SCc2nc3ccccc3c(=O)[nH]2)nc2scc(C3CC3)c2c1=O	3	-7%	5	?	10%
O=C(Nc1ccc(Nc2ccncc2)cc1)c1ccc([N+](=O)[O-])cc1	-4	1.7µM*	-8	2.6µM*	3%
CCOc1cc(C2C(C(=O)c3ccccc3)=C(C(=O)OC)Nc3nnnn32)ccc1O (stereo unspecified)	23*	?	33	3%	5%
CCc1cccc(NC(=S)Nc2cccc3ccccc23)c1	46*	0%	73	?	24%
COc1ccc(S(=O)(=O)N2CCC(C(=O)NCc3cccs3)CC2)cc1	-1	?	-23	-27%	-5%
N#Cc1c(N)nc2c(c1N)CC(CO)O2 (stereo unspecified)	7	64%	-19	1%	3%
CCCN1C(=O)/C(=C/c2c(NCCCOC(C)C)nc3c(C)cccn3c2=O)SC1=S	2	37%	18	?	0%
Cc1ccc(C(=O)Nc2cccc(C(=O)NCc3ccccc3)c2)o1	-2	·	21	?	-47%
CCOc1cc(CN2CCCC(CNC(=O)c3ccc(F)cc3)C2)ccc1OC (stereo unspecified)	1	?	5	?	5%
CCOc1ccc(CC(=O)NNC(=O)NC2CCCCC2)cc1	-3	21%	-2	4%	4%
O=C(NC(=S)NC1CCCCCC1)c1cncc(Br)c1	40*	26%	85*	60%	10%
COc1ccc(NS(=O)(=O)c2cc(OCC(N)=O)c(C)cc2Cl)cc1	0	2.1µM*	-4	10µM*	-6%
CN1CC(=O)Nc2ccc([N+](=O)[O-])cc2C1=O	-3	?	35	0%	1%
CC(OC(=O)C1=COCCO1)C(=O)Nc1cc(S(=O)(=O)N2CCCCC2)ccc1Cl (stereo unspecified)	-2	?	-7	-4%	·
COc1cc(C)nc(Oc2ccc(=O)[nH]n2)n1	22*	80%	42	0%	-4%
COc1cnc(-c2ccccn2)nc1Sc1ccc(F)cc1	-2	1.7µM*	8	4.7µM*	·
CCOC(=O)C(NC(=O)Nc1ccc(Cl)cn1)(Oc1ccc(F)cc1)C(F)(F)F (stereo unspecified)	-4	33%	-3	3%	-2%
COc1cnc(-c2ccccn2)nc1Sc1ccccc1	6	?	37	13µM*	·
Cn1c(=O)c(C(=O)CN2CCCc3ccccc32)c(N)n(Cc2ccccc2)c1=O	49*	·	15	?	?
Cc1ccc(C(=O)Nc2ccc(N3CCCC3)cc2)cc1	26*	154%	69*	288%	·
COCCNC(=O)c1ccc(CSc2nc3ccccc3s2)cc1	43*	-24%	73*	-19%	-56%
